Screening data: PubChem BioAssay, The Scripps Research Institute Molecular Screening Center
Most compounds without a hit are left out; they make up all but 3.5% or so of the library.
FBW7 activator: FBW7 E3 ligase activators, primary screen, biochemical, AlphaScreen, human; AID 1259310, 2017; AlphaScreen FBW7–phospho-cyclin E peptide binding, activator screen; 0.13% of 650,000 active; F-box/WD repeat-containing protein 7 (Homo sapiens), Q969H0; normalized activity (activation), % at 26.1 µM; in the data active = normalized activity above about 1.9%;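 also: purified mutant Fbw7 with reduced substrate affinity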
TEAD-YAP inh: TEAD-YAP interaction inhibition, primary screen, TEAD-YAP interaction inhibitor project, luminescence, HEK-TIYL cells. TEAD-Gal4/YAP UAS-luciferase luminescence. 1.4% of 640,000 active. inhibition, % at 9.12 µM; in the data active = inhibition above about 32%;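 also: 0% = median of test compound wells and 100% = reference inhibitor wells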
GPR151 ag: activators of human GPR151, primary screen, cell-based, PathHunter beta-arrestin, luminescence. AID 1508602, 2020. PathHunter beta-arrestin GPR151 cells. activation, % at 11.2 µM. 1% of 650,000 active; in the data active = activation above about 4.9%;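 also: 0% = median of compound wells and 100% = cells with positive control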
MITF primary: MITF inhibitors, primary screen, biochemical, AlphaScreen, human; Microphthalmia-associated transcription factor (Homo sapiens), O75030; 0.91% of 650,000 active; inhibition, % at 2.6 µM; AlphaScreen MITF homodimerization, bead proximity signal; in the data active = inhibition above about 50%;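 also: 0% = vehicle wells with protein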
Target sequence (O75030 whole entry, looked up): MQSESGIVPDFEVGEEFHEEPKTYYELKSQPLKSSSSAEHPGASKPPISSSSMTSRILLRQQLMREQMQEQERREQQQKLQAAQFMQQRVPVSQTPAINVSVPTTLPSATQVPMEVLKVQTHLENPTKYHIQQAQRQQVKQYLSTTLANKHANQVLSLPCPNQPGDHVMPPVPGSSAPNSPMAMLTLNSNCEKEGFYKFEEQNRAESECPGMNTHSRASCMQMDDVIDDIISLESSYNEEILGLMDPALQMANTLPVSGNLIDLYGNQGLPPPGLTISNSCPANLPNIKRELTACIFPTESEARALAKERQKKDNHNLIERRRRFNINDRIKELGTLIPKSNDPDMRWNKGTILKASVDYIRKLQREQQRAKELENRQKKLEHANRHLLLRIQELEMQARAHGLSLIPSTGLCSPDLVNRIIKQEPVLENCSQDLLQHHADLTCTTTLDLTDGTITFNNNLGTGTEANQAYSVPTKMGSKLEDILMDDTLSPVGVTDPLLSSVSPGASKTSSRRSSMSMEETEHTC
An asterisk follows results filed as active.

SMILES	FBW7 activator	TEAD-YAP inh	GPR151 ag	MITF primary
Cc1cnc2c(c1NCc1ccncc1)c(=O)n(C)c(=O)n2C	0	-21	1	4
COCCN(CCOC)S(=O)(=O)c1ccc(C(=O)Nc2nc(-c3ccc(C)cc3C)cs2)cc1	0	36*	1	-3
CN(CCc1ccccc1)C1CCN(c2ccc(CC(=O)N3CCC(O)CC3)cc2)CC1	0	-2	0	-10
COc1ccc(OCCOCCN2CCN(C)CC2)cc1	0	4	-1	12
CCOc1c(Cl)cc(C(=O)NC(C)(C)C)cc1Cl	0	5	1	-5
CCSc1nnc(NC(=O)Cn2cnc3ccccc3c2=O)s1	0	-5	-1	0
Fc1cc(-c2ccnc(Nc3ccc(-n4cnc(C(F)(F)F)n4)cc3)n2)cc(N2CCNCC2)c1	1	39*	1	9
O=C(Nc1nnc(C2CCCO2)o1)c1ccc(F)cc1 (stereo unspecified)	0	3	1	9
O=C1CCCN1CCn1cnc2c(NCc3ccccc3)nc(Nc3ccccn3)nc21	0	5	-1	-1
C=CCN1/C(=C/C(=C/c2sc3ccccc3[n+]2CC=C)CC)Sc2ccccc21	0	83*	4	52*
Cc1nnc(N/N=C/c2cc(Cl)ccc2O)[nH]c1=O	0	92*	2	127*
O=C(Nc1ccc(N2CCCCC2)cc1)c1ccccc1F	0	70*	-7	8
CCc1ccc(N=C2N=C(N)c3ccccc32)cc1	0	-31	2	1
CCOC(=O)/C=C(\Nc1ccc(C)cc1N)c1ccccc1	0	38*	-9	-10
O=C1CC(c2ccc3c(c2)OCCCCO3)Oc2ccccc21 (stereo unspecified)	0	59*	0	0
COc1cc(C2C=C(c3cccc(NC(C)=O)c3)Nc3ncnn32)cc(OC)c1OC (stereo unspecified)	0	52*	1	1
OCCNc1nc(N2CCCC2CO)nc2c1ncn2-c1ccccc1 (stereo unspecified)	0	55*	-1	3
CCOc1ccccc1NC1c2ccccc2C(=O)N1c1ccccn1 (stereo unspecified)	0	0	0	-7
CCc1ccc(-c2cc(C(=O)N3CCCCC3)c3ccccc3n2)cc1	0	-31	-1	8
COc1cc(NC(=O)c2ccnc(-c3cccc(C(C)=O)c3)c2)cc(OC)c1OC	0	-8	-1	13
CCN(CC)CCNC1CCN(c2ccc(NC(=O)c3cccc(Cl)c3)cc2)CC1	0	-35	1	14
CCOc1ccc2nc(N3CCC(C(=O)Nc4cccc(C(C)=O)c4)CC3)sc2c1	1	69*	1	19
O=C(c1ccccc1F)N1CCN(Cc2ccc(Br)cc2)CC1	0	19	-1	50
CCOc1ccc2ccccc2c1/C=C1/C(=O)NC(=S)N(Cc2ccco2)C1=O	-1	-18	-1	77*
COc1ccc(-c2nc3cc(NC(=O)c4sc5ccccc5c4Cl)ccc3o2)cc1OC	0	-3	0	0
SMILES	FBW7 activator	TEAD-YAP inh	GPR151 ag	MITF primary
CC(=O)NCC(=O)OCC(=O)Nc1ccccc1[N+](=O)[O-]	0	7	0	-6
C=CCn1c(SCC(=O)N2CCCC2)nc2cc(C(=O)N3CCC(C(N)=O)CC3)ccc2c1=O	0	3	4	3
CC(=O)c1cccc(OCCCN2CCCCC2)c1	0	0	1	32
CCN1C(=O)S/C(=C\c2ccc(Cl)cc2)C1=O	0	-10	0	8
COc1ccc(C2SCCN2S(=O)(=O)c2ccc(NC(C)=O)cc2)cc1 (stereo unspecified)	1	14	3	13
COc1ccccc1N1CCN(Cc2cc(Br)c(O)c3ncccc23)CC1	-1	81*	0	43
CC1CCN(C(c2ccncc2)c2ccc3cccnc3c2O)CC1 (stereo unspecified)	0	20	-3	89*
Nc1nc(Cl)cc(Oc2ccc(Br)cc2)n1	0	-18	-1	5
CCOC(=O)c1c(NC(=O)C(C)C)sc(C(=O)Nc2cc(OC)ccc2OC)c1C	0	8	-1	8
COCC(=O)N/N=C(\C)CC(=O)NCc1ccc(OC)cc1	2.1*	-14	-1	10
Cn1c(C(=O)O)c(CNCCCN2CCc3ccccc3C2)c2ccccc21	0	11	0	-6
C/C(=N\Nc1ccc(C(F)(F)F)cn1)c1ccc(O)cc1	0	-1	0	-8
O=C(Nc1ccc(N2CCCCC2)cc1)c1ccc(Br)o1	0	49*	-8	25
COc1cccc(C2=CC(c3cccc(OC)c3)n3nnnc3N2)c1 (stereo unspecified)	0	56*	1	-3
Cn1nccc1Nc1nc(NCCCN2CCCC2=O)c2ncn(-c3ccsc3)c2n1	0	17	1	9
COc1ccc(C2=NN(C(=O)c3cccs3)C(c3ccccc3F)C2)cc1OC (stereo unspecified)	0	-3	0	-3
CCCCn1c(CNC(=O)c2ccc(OC)cc2)nnc1SCC(=O)Nc1sc2c(c1C(=O)OCC)CCCC2	0	6	1	1
CCCCCCCCCCCCCCC/C=C/[C@@H](O)[C@H](NC(=O)CCCCCCCCCCCCCCCCCCCCC)OC (tested in a mixture with another compound)	0	3	-2	16
CC(=O)Nc1ccc(NC(=O)COc2ccc(Br)cc2Cl)cc1	0	-18	-1	-9
O=C(CCC(=O)Nc1ccccc1)N/N=C/c1ccc(Br)cc1	0	-8	2	-7
COc1cccc(C2=CC(c3cc(OC)c(OC)c(OC)c3)n3nnnc3N2)c1 (stereo unspecified)	0	57*	-1	7
CCN(c1ccccc1)S(=O)(=O)c1ccc(OC)c(N)c1	0	52*	-1	-7
CC[C@H](C)NC(=O)CCCc1nnc2n(CCC(C)C)c(=O)c3sccc3n12	0	1	-1	2
CC1=NN(c2ccccc2)C(=O)/C1=C/c1ccc(N2CCCC2)o1	0	66*	4	9
O=C1/C(=C/C=C/c2ccco2)CCC/C1=C\C=C\c1ccco1	0	-2	0	64*
CCc1ccccc1NC(=O)CSC1=C(C#N)C(c2ccc(C)o2)C2=C(CCCC2=O)N1 (stereo unspecified)	0	55*	-1	-3
COC(=O)c1nnn(CC(=O)Nc2ccc(Br)cc2)c1C(=O)OC	0	1	-1	13
CCC1CCCCN1S(=O)(=O)c1ccc(OC)cc1 (stereo unspecified)	0	7	0	4
CC(C)(C)c1csc(NC(=O)c2ccc(S(=O)(=O)N3CCOCC3)cc2)n1	0	36*	2	17
